The text below walks through data of PubChem BioAssay.

A number with no mark means an inactive call. How the calls were made is not given here.

Broadly, the inhibition is the share of the control response that was lost under treatment.

This experiment deals with Pantothenate synthetase (Mycobacterium tuberculosis (strain ATCC 25618 / H37Rv)) (UniProt P9WIL5). Description: Recombinant Mtb pantothenate synthetase (PanC) inhibitors, coupled enzyme, confirmatory (AID 375).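 Further: 0% = full reaction with vehicle and 100% = no enzyme background.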 The settings on record: coupled enzyme assay; at 10 µM, hits give high values.
Sequence of Pantothenate synthetase (Mycobacterium tuberculosis (strain ATCC 25618 / H37Rv)) (P9WIL5 whole entry, looked up): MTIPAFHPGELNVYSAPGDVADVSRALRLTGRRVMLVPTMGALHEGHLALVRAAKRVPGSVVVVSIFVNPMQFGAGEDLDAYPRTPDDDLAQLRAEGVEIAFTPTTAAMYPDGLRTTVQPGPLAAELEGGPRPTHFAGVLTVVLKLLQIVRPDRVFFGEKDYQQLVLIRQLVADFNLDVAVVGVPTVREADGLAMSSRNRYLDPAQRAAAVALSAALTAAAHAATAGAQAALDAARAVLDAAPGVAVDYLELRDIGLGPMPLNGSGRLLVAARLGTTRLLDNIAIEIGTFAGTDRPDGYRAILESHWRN
For `CCOC(=O)C1CCN(C(=O)Nc2ccc(Cl)cc2Cl)CC1`, the inhibition was 0%.
Turning to `CCN(CC)CCCn1c(=S)[nH]c2cc(Cl)ccc2c1=O`, the inhibition is 0%.
To `CCOC(=O)c1ccc(N(CC(=O)NC2CCCC2)C(=O)CNC(=O)c2ccco2)cc1` belongs 6%; to `CC1CCc2cc(F)cc3c(O)c(C(=O)NCC4CCCO4)c(=O)n1c23` (configuration not stated), 2%; to `COc1ccc(-c2nc(C#N)c(NCCCN(C)C)o2)cc1OC`, 0%.
As to `Cc1ccc2c(c1)N(CC(=O)N1CCCCC1c1cccnc1)C(=O)CO2` (configuration not stated), the inhibition was 0%.
The same measure for `CCn1c(SCC(=O)Nc2ccc(Cl)cc2)nnc1C1CC1`: 0%.
To `NNC(=O)c1ccncc1` belongs 0%.
In the case of `CCOC(=O)CSC1=C(C#N)C(c2ccc(Cl)cc2)C(C(=O)OC)C(=O)N1` (configuration not stated), the inhibition is 0%.
As to `Cn1cnc(S(=O)(=O)NCc2cccs2)c1`, the inhibition is 0%.
Regarding `CC(C)Cn1c(N)c(C(=O)COC(=O)c2cc(-c3ccco3)nc3ccccc23)c(=O)n(C)c1=O`, the inhibition is 7%.
To `CC(Oc1ccc(Cl)cc1Cl)c1nc(-c2ccc(NC(=O)c3cccnc3)cc2)no1` (configuration not stated) belongs 3%; to `CCOC(=O)Cn1nc(-c2ccc(C)cc2)ccc1=O`, 0%.
To `O=S(=O)(NC1CCCCC1NS(=O)(=O)c1ccc(F)cc1)c1ccc(F)cc1` (configuration not stated) belongs 0%; to `COC(=O)C1(C(=O)OC)Sc2ccccc2C1=O`, 3%; to `O=S(=O)(c1ccccc1)N1CCSC1c1ccco1` (configuration not stated), 3%.
The same measure for `Cc1cc(NCCN2CCCCC2)n2c(nc3ccccc32)c1C#N`: 14%.
